SMILES strings stand for the structures. Results filed as inconclusive are left out. Calls of active or inactive are those of the source. Calls follow the shape of the dose curve; as a rule, active = well fitted inhibition curve with a large enough effect; inconclusive = small, poorly fitted or top-dose-only effect; inactive = no such curve, though single readings can be large or run the other way.
% is scaled to controls: 0 for no effect and ±100 for the full control effect.

The experiment deals with Zika virus NS2B-NS3 protease (linked construct). The experiment in a line: Primary screen NINDS Rhodamine qHTS for Zika virus inhibitors (AID 1347160). Also: nearly all actives have a fitted effect of over 55% in size. As to conditions: purified NS2B-NS3 protease, Rhodamine110 substrate fluorescence; series mostly up to 57.1 µM; activity change, negative = inhibition: at the top concentration. Put shortly:
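Purified linked NS2B-NS3 protease (NS2B hydrophilic domain joined to NS3 protease by flexible linker), 25 nM in 10 mM Tris-HCl pH 8.0, 0.01% Tween 20. Compounds titrated, 15 min preincubation at room temperature; 1.5 microM Rhodamine110 substrate, FITC fluorescence change over 15 min.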
For orientation: qHTS replaces the single test concentration by a dilution series.
Consider `CCc1cccc(CC)c1NC(=O)c1nn(C)c2c1CCc1cnc(Nc3ccc(C(=O)NC4CCN(C)CC4)cc3OC(F)(F)F)nc1-2`, for which the “outcome” value was “inactive [at 33.1 µM]”.

On to `Cc1csc(NC(=O)c2ccc(COc3cccc(Cl)c3)o2)n1`, for which the “activity change, negative = inhibition” value is 79.3% (inactive).

Take `CC1OC(OC2C(O)C(OC3CCC4(C)C(CCC5(C)C4CC=C4C6CC(C)(COC7OC(CO)C(O)C(O)C7O)CC(O)C6(C)CCC45C)C3(C)C)OC(C(=O)O)C2O)C(O)C(O)C1OC1OCC(O)C(O)C1O` (stereo not drawn): the “activity change, negative = inhibition” value is -26.7% [at 15.1 µM] (inactive).

For `COc1cc(O)c2c(c1)C1=CC(O)C(O)CC1(C)OC2=O` (stereo not drawn), the outcome was inactive.

As for `COC(=O)C[C@H]1[C@]2(C)C3=C(C)[C@H](c4ccoc4)C[C@H]3O[C@@H]2[C@H](OC(C)=O)C2[C@](C)(C(=O)OC)C=CC(=O)[C@@]21C` (stereo partly drawn), the “activity change, negative = inhibition” value was -27% [at 33.1 µM] (inactive).

Regarding `C/C=C1\[C@H](O[C@@H]2O[C@H](CO)[C@@H](O)[C@H](O)[C@H]2O)OC=C(C(=O)OC)[C@H]1CC(=O)OC[C@H]1O[C@@H](OCCc2ccc(O)cc2)[C@H](O)[C@@H](O)[C@@H]1O`, the “outcome” value was “inactive [at 15.1 µM]”.

Consider `Cc1ccccc1CN1C2=NCCN2C(=O)C2=C1CCN(Cc1ccccc1)C2`, for which the “activity change, negative = inhibition” value was -10.3% (inactive).

With `COC(=O)N1CCC(n2ncc3c(N4CCOCC4)nc(-c4ccc(NC(=O)Nc5ccc(CO)cc5)cc4)nc32)CC1`, the “activity change, negative = inhibition” value was 19.2% (inactive).

These data come from PubChem BioAssay (NCATS).
